# Results taken from PubChem BioAssay (NCI).
# Values joined by “and” are separate entries in the source; they are usually repeats but may differ in a detail not shown here. Equal values may be shown once. About 83,000 compounds went through this panel and 20% of them were active in at least one assay; those are over-represented in the sample as a whole.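 Growth was measured after 48 h exposure to one concentration of compound in 96-well plates. Values under 10 count as active.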 Active and inactive are the calls of the source.
# Test system: MDA-MB-468 breast
# Assay: NCI-60 one-dose screen, 48 h (100 = growth as untreated, 0 = no growth, -100 = all killed)
# Details: 10 µM unless noted
row,SMILES,growth
1,CCCCCCCC/C=C\CCCCCCCCOc1ccccc1CC(=O)NCC[N+]1(C)CCOCC1,65.3% (inactive)
2,Cc1cccc(NC(=O)c2sc3nc4c(cc3c2N)C(=O)CCC4)c1,33.1% (inactive)
3,COc1ccc(-c2nc3sc(-c4ccccc4)c(-c4ccccc4)n3c2/C=C/C(=O)c2ccccn2)cc1,60% (inactive)
4,COC(=O)CCCCC1=CCC2C(=O)C=C(O)C2C1 (stereo not given),100% (inactive)
5,O=C(Oc1ccc(CO[N+](=O)[O-])cc1)c1ccccc1,-67.7% (active)
6,COc1ccc2c(c1)OC13Oc4cc(OC)ccc4C=C1CCCC3=C2,56.3% (inactive)
7,Clc1ccc(/C=N\N=C\c2ccc(Cl)c(Cl)c2)cc1Cl,78.5% (inactive)
8,CCCCC(=O)Nc1nc2ccc(SCCC)cc2s1,20% (inactive)
9,CCCCN1C(=O)/C(=c2\sc3n(c2=O)C2C(NN=3)N(CC)C(=O)N2CC)c2cc(C)ccc21 (stereo not given),65.4% (inactive)
10,COc1cc2c(Nc3ccc(Br)cc3F)ncnc2cc1OCC1CCN(C)CC1,-23.3% (active)
11,Cc1[nH]ccc2cc3nc4ccccc4c3cc12,10.7% (inactive)
12,S=c1sc2c(Cl)nc(-c3cccnc3)nc2n1-c1ccccc1,-34.2% (active)
13,CC/C(=C(/c1ccc(Cl)cc1)c1ccc(OCCCN(C)C)cc1)c1ccc(OC)cc1,51.7% (inactive)
14,CCCCC(CC)COC(C)=O (stereo not given),106% (inactive)
15,O=C(c1ccccc1)C1OC1C(=O)c1ccccc1 (stereo not given),0.0075% (active)
16,CCN(CC)CCC(CNc1c(C)cnc2cc(Cl)ccc12)c1ccc(Cl)c(Cl)c1 (stereo not given),18.5% (inactive)
17,NC(=S)N/N=C/c1cc(-c2cccc(N)c2)ccn1,-11.8% (active)
18,c1cc[n+](Cc2ccnc3ccccc23)cc1,126% (inactive)
19,O=C(c1ccccc1)c1ccco1,118% (inactive)
20,CC(C)(C)OC(=O)NCc1cccc(N=C=S)c1,39.4% (inactive)

row,SMILES,growth
1,O=C1C(=O)/C(=C/c2ccccc2)CCCCCC/C1=C/c1ccccc1,65.7% (inactive)
2,Cc1c(C)c([N+](=O)[O-])c(C)c([N+](=O)[O-])c1C,97.6% (inactive)
3,Cc1nc2sc(C(=O)Nc3ccc(Cl)cc3)c(N)c2cc1C(O)c1ccccc1 (stereo not given),-0.107% (active)
4,CS(=O)(=O)Nc1cc(-c2ccc3ncnc(Nc4cccc(Cl)c4)c3c2)cnc1Cl,-55.7% (active)
5,CCN(CC)CCOC(=O)N1c2ccccc2Sc2ccccc21,96.3% (inactive)
6,C=CCN1C(=O)/C(=c2\sc3n(c2=O)C2C(NN=3)N(CC)C(=O)N2CC)c2ccccc21 (stereo not given),16.3% (inactive)
7,C=C1CC[C@@H]2[C@](C)(COC(C)=O)[C@H](OC(C)=O)CC[C@@]2(C)[C@@H]1C/C=C1/C(=O)OC[C@H]1OC(C)=O,7.98% (active)
8,NNc1ccc(S(N)(=O)=O)cc1,100% (inactive)
9,CC/C=C\C[C@H](O)C/C=C1/C(=O)C=C[C@@H]1C/C=C\CCCC(=O)O,28.7% (inactive)
10,O=C(N/N=C/c1ccccc1Cl)C(=O)Nc1cccc(C(F)(F)F)c1,89.1% (inactive)
11,Cc1cccc(Cl)c1N,110% (inactive)
12,CC(Cc1cccc2ccccc12)C(N)=O (stereo not given),110% (inactive)
13,C=C1C(=O)O[C@H]2[C@H]1CC/C(COC(=O)NC1CCC(O)CC1)=C\CC[C@@]1(C)O[C@@H]21 (stereo not given in full),37% (inactive) and 31.7% (inactive)
14,COc1ccc(Cn2cc(COc3cc(/C=C/C(=O)c4cc(OC)c(OC)c(OC)c4)ccc3OC)nn2)cc1,49% (inactive)
15,COc1cc2nc(Cl)nc(Nc3cccc(C4=Nc5c(N)nc(N)nc5NC(c5ccc(Cl)cc5)C4)c3)c2cc1OC (stereo not given),27.5% (inactive)
16,Oc1cccc(CNC2CCCCC2)c1,113% (inactive)
17,CC(=O)NCCSC(=O)C(=O)SCCNC(C)=O,103% (inactive)
18,NC1=NN(O)C2=CC([N+](=O)[O-])C=CC2=N1 (stereo not given),107% (inactive)
19,CS(=O)c1nccc(-c2c(-c3ccc(F)c(OCc4ccc(F)cc4)c3)nc3sccn23)n1 (stereo not given),-69.4% (active)
20,COc1ccccc1S(=O)Nc1ccccc1 (stereo not given),97.2% (inactive)
